# Only some compounds are listed: those with a hit (about 3.6% of all), similar ones and a draw of the others.
# ERK AVP inh: vasopressin-driven ERK pathway inhibition; HEK293-V1b, vasopressin-stimulated pERK AlphaScreen; Potency, µM (series often up to 57.5 µM), most hits filed as inhibitors; 72,000 tested, 0.99% active; note: nearly all actives have a fitted effect of over 55% in size
#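 HEK293 cells stably expressing V1b receptor, preincubated 30 min at 37 °C with compound, then stimulated 5 min with 25 nM vasopressin. Phospho-ERK by AlphaScreen SureFire after 5 h RT; normalized to DMSO and vasopressin; AC50 by Hill fit.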
# TSHR agonist: activates the human thyroid stimulating hormone receptor. P16473. HEK293-CNG-TSHR cells (CNG channel as cAMP sensor), membrane potential dye, cAMP. Potency, µM (doses to about 57.1 µM), actives largely listed as activators. 73,000 tested, 0.48% active. AID 926; active = well fitted activation curve with a large enough effect in the main read-out, with a control signal flat, not every such curve was filed as active; inconclusive = small, poorly fitted or top-dose-only effect, or a change in a side signal; inactive = no such curve, though single readings can be large or run the other way; reference of the percent scale not stated here;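 note: the control signal comes from parental cells without the receptor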
# Target sequence (P16473 whole entry, looked up): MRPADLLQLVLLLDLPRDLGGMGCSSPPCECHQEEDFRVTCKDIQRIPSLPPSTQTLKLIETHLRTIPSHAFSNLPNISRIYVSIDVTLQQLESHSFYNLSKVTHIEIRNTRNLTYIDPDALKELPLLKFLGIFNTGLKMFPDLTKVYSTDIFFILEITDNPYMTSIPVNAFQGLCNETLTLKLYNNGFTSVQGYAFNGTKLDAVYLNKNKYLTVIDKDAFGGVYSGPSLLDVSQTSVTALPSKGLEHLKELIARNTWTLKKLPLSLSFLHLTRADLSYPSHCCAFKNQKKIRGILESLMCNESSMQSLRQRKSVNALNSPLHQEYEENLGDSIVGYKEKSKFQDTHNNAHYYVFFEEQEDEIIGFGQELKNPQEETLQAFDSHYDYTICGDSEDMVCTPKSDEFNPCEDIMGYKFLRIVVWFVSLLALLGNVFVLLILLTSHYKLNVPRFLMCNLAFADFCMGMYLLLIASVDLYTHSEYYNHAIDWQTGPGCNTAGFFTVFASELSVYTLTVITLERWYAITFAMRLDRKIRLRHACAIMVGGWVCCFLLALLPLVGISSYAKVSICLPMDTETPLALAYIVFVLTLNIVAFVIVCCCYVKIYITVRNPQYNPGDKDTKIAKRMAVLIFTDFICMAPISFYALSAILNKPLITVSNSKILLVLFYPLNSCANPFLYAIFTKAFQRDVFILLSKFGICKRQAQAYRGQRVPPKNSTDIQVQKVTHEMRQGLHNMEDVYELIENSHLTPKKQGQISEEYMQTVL
#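 cAMP rise detected as CNG-channel membrane depolarization by fluorescent dye (emission 590 nm), 30 min after compound, following 60 min dye loading containing 100 uM RO 20-1724 at room temperature. Cells: TSHR/CNG HEK 293, with parental CNG HEK 293 as control.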
# HEK293 cAMP cs: raises cAMP in parental HEK293 cells, TSHR agonist counter-screen | parental HEK293 CNG cAMP sensor, membrane potential fluorescence | Potency, µM (doses to about 57.1 µM), hits mostly activators | 73,000 tested, 2.5% active | AID 938; note: nearly all actives have a fitted effect of over 55% in size
#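 Parental HEK 293 cells stably expressing a modified CNG channel (no TSHR) report cAMP rise as membrane depolarization. Membrane potential dye with 100 uM RO 20-1724 was loaded for 60 min at room temperature, then compound added for 30 min; fluorescence read at 590 nm.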
# IkB signaling: IkB pathway inhibition in ABC-DLBCL cells; ABC-DLBCL IkBa-CBG/CBR dual luciferase ratio, 4 h; response scale: scaled: untreated 0%, proteasome inhibitor 100%; Potency, µM (doses to about 57.1 µM); 110,000 tested, 0.04% active; AID 445; active = well fitted curve in the direction sought with a large enough effect in the signal ratio, not every such curve was filed as active; inconclusive = small, poorly fitted or top-dose-only effect, or a change in a side signal; the % refers to the signal ratio;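 note: the direction sought is a rising ratio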
#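 Curves were fitted separately to fusion (green), unfused (red) and ratio luminescence, then classed by r2, magnitude and activity. Cells: OCI-Ly3, 4 h compound plus doxycycline at 37C; 10 uM MG-132 defined full response.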
# CRE-bla Fsk: alters forskolin-stimulated CRE reporter signaling in CHO cells | CHO CRE-bla reporter (cAMP response element driving beta-lactamase), forskolin EC10, beta-lactamase ratio | Potency, µM (titrated, usually from 38.2 µM), most hits filed as activators | 71,000 tested, 2.5% active; active = well fitted activation curve with a large enough effect in the signal ratio, with a control signal flat, not every such curve was filed as active; inconclusive = small, poorly fitted or top-dose-only effect, or effect the other way, or a change in a side signal; the % refers to the signal ratio
#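 Reporter-gene assay: CHO cells with beta-lactamase behind cAMP responsive elements, co-treated with compound and EC10 NKH 477 for 3 hours at 37 degrees Celsius. Activity came from the 460/530 nm CCF4 emission ratio.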
# A number is an active result; - = inactive; ? = inconclusive; . = no result given; ! = not confirmed by another sample; [ ] = another dose, or the depositor's remark. Unless noted, calls come from the whole dose curve; as a rule, active = well fitted curve in the direction sought with a large enough effect; inconclusive = small, poorly fitted or top-dose-only effect, or another doubt; inactive = no such curve, though single readings can be large; an effect the other way counts as inactive or inconclusive.
SMILES,ERK AVP inh,TSHR agonist,HEK293 cAMP cs,IkB signaling,CRE-bla Fsk
COc1ccc(C(CNC(=O)Cc2ccc(Cl)cc2)N2CCOCC2)cc1 (stereo unspecified),.,.,.,-,.
Cc1cc(C(=O)CSc2nnc(C3COc4ccccc4O3)n2C)c(C)n1-c1ccc(F)cc1 (stereo unspecified),-,?,10µM,?,-
CCC(=O)N1CCc2cc(CNC(=O)Nc3cc(C)ccc3C)ccc21,.,.,.,-,.
C=CCC1CCCCC12NC(=O)NC2=O (stereo unspecified),-,-,-,-,-
O=C(O)c1ccc2c3c1cccc3c(=O)n1c3ccccc3nc21,-,-,-,-,5µM
COc1cccc(C2=NOC(C(=O)NCc3ccc(F)cc3)C2)c1 (stereo unspecified),-,?,?,-,13µM
COc1ccc(CCNC(=O)CN2CCN(c3cccc(Cl)c3)CC2)cc1OC,20µM,?,?,-,-
Clc1ccccc1-c1ccc2ncnc(N3CCNCC3)c2c1,-,-,-,-[11.4 µM],?
Cn1c(C(=O)N2CCN(c3ccc(F)cc3)CC2)cc2c(=O)n(C)c3ccccc3c21,-,-,-,-,-
CC(C)Oc1ccccc1C1CC(=O)Nc2cc3c(cc21)OCCO3 (stereo unspecified),16µM,?,?,?,6.3µM
COc1cccc(/C=N/n2c(-c3ccco3)nc3ccccc3c2=O)c1,-,?,15.8µM,-,?
CCCC(=O)NCCc1cc2c(C)ccc(C)c2[nH]c1=O,.,-,-,-,12.6µM
CCOc1cc(C(=O)N2CCN(c3ccccc3)CC2)cc(OCC)c1OCC,-,?,?,-,-
COc1ccc(C(=O)Nc2ccc(-c3ccc(C)o3)cc2)cc1S(=O)(=O)N1CCOCC1,2µM,-,-,?,?
O=C(C1CC1)N1CCc2cc(Br)cc(S(=O)(=O)NCC3COc4ccccc4O3)c21 (stereo unspecified),-,?,16µM,?,-
N#CCSc1nc2cc(C(=O)N3CCC(C(N)=O)CC3)ccc2c2nc3ccccc3n12,20µM,-,-,-,2.51µM
O=C(NC1=NCCS1)c1ccc2c(c1)C(=O)N(Cc1ccco1)C2=O,-,-,-,-,?
COc1cc(C2c3c(-c4c(C)cc(C)cc4O)n[nH]c3C(=O)N2Cc2ccco2)cc(OC)c1OC (stereo unspecified),.,.,.,-,.
CCOc1ccc(/C(O)=C2/C(=O)C(=O)N(CCOCCO)C2c2cccnc2)cc1 (stereo unspecified),-,-,-,-,-
CC(C)(C)n1nnnc1C(c1ccccc1F)N(Cc1ccco1)CC1CCCO1 (stereo unspecified),-,?,13µM,?,-
COc1cccc(-c2nnc(SCC(=O)N3CCCCC3)o2)c1,.,.,.,-,.
CCOC(=O)N1CCC(NC(=O)CCC(=O)N2CC(C)Oc3ccc(C)cc32)CC1 (stereo unspecified),-,-,-,-,-
CN[C@H](CC(=O)O)C(=O)O,-,0.79µM!,-,-,-
Cc1ccc(S(=O)(=O)c2ccc(Cl)cc2)cc1S(=O)(=O)N1CCOCC1,-,-,-,-,-
COc1cccc(C(=O)N(Cc2ccc3c(c2)OCO3)Cc2nc3ccccc3c(=O)[nH]2)c1,?,-,-,-,5µM
SMILES,ERK AVP inh,TSHR agonist,HEK293 cAMP cs,IkB signaling,CRE-bla Fsk
COC(=O)c1ccc(Cl)cc1NC(=O)NCc1c(-n2cccc2)sc2c1CCCC2,.,.,.,-,.
CCCn1c(=O)c2ccccc2n2c(SCC(=O)NCc3cccs3)nnc12,?,?,20µM,-,-
CCOCC(=O)Nc1c(C(=O)OCC)oc2ccccc12,-,?,?,-,10µM
C[C@@H]1C=C[C@](Cc2ccccc2)(C(=O)NCC2CC2)N1C(=O)c1ccccc1,-,?,16µM,.,-
CC(=O)c1cccc(NC(=O)c2cc(-c3ccc(C)cc3)on2)c1,-,-,-,-,-
COC(=O)N1CCC[C@@]2(CCN(C(=O)Nc3cccc(F)c3)C2)C1,-,?,7.94µM,-[11.4 µM],-
CCNc1nc(C)c2cc(Br)c(=O)n(CC)c2n1,?,-,-,-,1µM
CN(C)Cc1cc(C(=O)O)cc(CN(C)C)c1O,-[11.5 µM],-[11.4 µM],-[11.4 µM],-[11.4 µM],-[7.6 µM]
COc1ccc(F)cc1S(=O)(=O)Nc1cccc(-c2ccc(N3CCC(C)CC3)nn2)c1,.,.,.,-,.
COc1ccc(-c2nc(C#N)c(NCCCN(C)C)o2)cc1OC,-,-,-,-,-
Cn1c(=O)c2c(SCc3cccnc3)nc(C3CC3)nc2n(C)c1=O,.,-,-,-,3.2µM
COc1ccccc1C1CC(=O)Nc2cc3c(cc21)OCCO3 (stereo unspecified),-,.,-,-,?

# High-throughput results as filed in PubChem.
